Values joined by “and” are separate entries in the source; they are usually repeats but may differ in a detail not shown here. Equal values may be shown once. Compounds without any hit were thinned out: in the full panel of roughly 79,000, 15% have a hit. Where a structure was tested more than once in an assay, its records may differ in their call. Active and inactive are the calls of the source. Rule as the data show it: active = growth inhibition above about 70%; inactive = the rest. *1 amine or outer side, *2 acyl side, *3 side chain or, on linkers, in order; H or OH if unused. Where a SMILES comes first, the peptide text is derived from it. [ ]: non-standard residue; d: D form. X2 = CC[C@H](C)[C@H](OC(=O)[C@@H](C)[C@@H](CC)N[*:1])C(=O)[*:2]; X3 = C[C@H](N[*:1])C(=O)C(C)(C)C(=O)[*:2]; NMeY = CN[C@@H](Cc1ccc(O)cc1)C(=O)O; NMeL = CN[C@@H](CC(C)C)C(=O)O; NMeV = CN[C@H](C(=O)O)C(C)C

Test [1] is described as follows: NCI Yeast Anticancer Drug Screen. Data for the rad50 strain (AID 155).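 Also: 0% = growth of vehicle-only cultures of the same strain.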 The conditions noted are these: S. cerevisiae rad50 strain growth inhibition, stronger effect = higher value. A digest of the protocol:
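Vehicle-treated cultures provide the reference for the growth inhibition reported for compound-exposed, repair-deficient yeast.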

The nature of test [2]: NCI Yeast Anticancer Drug Screen. Data for the mec2-1 strain (AID 157). The following applies: S. cerevisiae mec2-1 strain, stronger effect = higher value. In short, it runs like this: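 Vehicle-treated cultures served as reference for growth inhibition of compound-exposed mec2-1 yeast.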
Test [3] in a line: NCI Yeast Anticancer Drug Screen. Data for the sgs1 mgt1 strain (AID 161).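 Also: 0% = growth of cultures given vehicle only.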 The conditions noted are these: S. cerevisiae sgs1 mgt1 strain, stronger effect = higher value. In short, it runs like this: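 Read-out: growth inhibition vs vehicle controls. Cells: mutant yeast strain deficient in DNA damage repair.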
Test [4] in a line: NCI Yeast Anticancer Drug Screen. Data for the cln2 rad14 strain (AID 165).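 Also: 0% = growth equal to vehicle treated cultures.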 The following applies: S. cerevisiae cln2 rad14 strain, stronger effect = higher value. A digest of the protocol: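 Each compound was tested on cln2 rad14 yeast. Inhibition of growth was calculated against vehicle-exposed controls.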
Test [5] in a line: NCI Yeast Anticancer Drug Screen. Data for the bub3 strain (AID 167). The following applies: S. cerevisiae bub3 mutant strain, stronger effect = higher value. In short, it runs like this: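 Mutant yeast screening strain plus compound; vehicle-treated cultures serve as the 0% inhibition reference.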
A short description of test [6]: NCI Yeast Anticancer Drug Screen. Data for the mlh1 rad18 strain (AID 175). The following applies: S. cerevisiae mlh1 rad18 strain growth inhibition, stronger effect = higher value. In short, it runs like this:
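Vehicle-treated cultures served as the reference for growth inhibition in a yeast strain carrying DNA damage repair alterations exposed to each compound.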

The mark [7] stands for this setting: at 5.0 µM (retest, dose inferred, filed as 0.5).
Where [8] appears, read: at 50.0 µM (retest, dose inferred, filed as 5.0).

For the molecule `O=C1C(Br)=CC2(C=C1Br)CCNc1c(O)c3c4c(c12)=NCCC=4C=N3`, the growth inhibition in test [1] (setting [7]) is 31% (inactive); in test [1] (setting [8]), 72% (active); in test [1] (at 50.0 µM) it was 57.9% (inactive); in test [2] (setting [7]), 15% (inactive); in test [2] (setting [8]), 44% (inactive); in test [2] (at 50.0 µM), 46.5% (inactive). Moreover, the growth inhibition in test [3] (setting [7]) was 17% (inactive); in test [3] (setting [8]) it was 71% (active); in test [3] (at 50.0 µM), 54.2% (inactive); in test [4] (setting [7]) it was -1% (inactive); in test [4] (setting [8]), 50% (inactive); in test [4] (at 50.0 µM), 24.9% (inactive). The growth inhibition in test [5] (setting [7]) is -14% (inactive); in test [5] (setting [8]), 78% (active); in test [5] (at 50.0 µM), 49.6% (inactive); in test [6] (setting [7]) it was 25% (inactive); in test [6] (setting [8]) it was 75% (active); in test [6] (at 50.0 µM), 57.5% (inactive).

Take `ClC1=C(Cl)C2(Cl)C3CC4OC4C=CC3C1(Cl)C2(Cl)Cl` (stereo not given): the growth inhibition is 7% (inactive) and 4% (inactive) in test [1] (setting [7]); 93% (active) and 96% (active) in test [1] (setting [8]); 96.3% (active) and 39.2% (inactive) in test [1] (at 50.0 µM); 12% (inactive) and 5% (inactive) in test [2] (setting [7]); 97% (active) and 98% (active) in test [2] (setting [8]); 97.3% (active) and 39% (inactive) in test [2] (at 50.0 µM). Further, the growth inhibition in test [3] (setting [7]) was 10% (inactive) and 3% (inactive); in test [3] (setting [8]), 96% (active) and 98% (active); in test [3] (at 50.0 µM) it was 96.8% (active) and 73.6% (active); in test [4] (setting [7]), 0% (inactive); in test [4] (setting [8]) it was 96% (active); in test [4] (at 50.0 µM), 95.3% (active) and 47.4% (inactive). Besides, the growth inhibition was 2% (inactive) and 5% (inactive) in test [5] (setting [7]); 96% (active) and 97% (active) in test [5] (setting [8]); 97.1% (active) and 26.6% (inactive) in test [5] (at 50.0 µM); 8% (inactive) and 2% (inactive) in test [6] (setting [7]); 96% (active) in test [6] (setting [8]); 95.3% (active) and 60.9% (inactive) in test [6] (at 50.0 µM).

Consider `O=C(Nc1ccccc1)c1cc([N+](=O)[O-])ccc1O`, for which the growth inhibition in test [1] (setting [7]) was -1% (inactive); in test [1] (setting [8]), 98% (active); in test [1] (at 50.0 µM), 95.7% (active); in test [2] (setting [7]), 0% (inactive); in test [2] (setting [8]), 97% (active); in test [2] (at 50.0 µM) it was 92% (active). For the same molecule, the growth inhibition in test [3] (setting [7]) is 2% (inactive); in test [3] (setting [8]), 95% (active); in test [3] (at 50.0 µM), 62.5% (inactive); in test [4] (setting [7]) it was -2% (inactive); in test [4] (setting [8]) it was 86% (active); in test [4] (at 50.0 µM), 32.5% (inactive). The growth inhibition in test [5] (setting [7]) is 0% (inactive); in test [5] (setting [8]), 96% (active); in test [5] (at 50.0 µM) it was 90.5% (active); in test [6] (setting [7]), 12% (inactive); in test [6] (setting [8]) it was 96% (active); in test [6] (at 50.0 µM) it was 97.5% (active).

Consider `CC[C@H](C)[C@@H]1OC(=O)[C@@H](C)[C@@H](CC)NC(=O)[C@H](C)NC(=O)C(C)(C)C(=O)[C@H](C)NC(=O)[C@H](Cc2ccc(OC)cc2)N(C)C(=O)[C@H](C(C)C)N(C)C(=O)CNC(=O)[C@H](CC(C)C)N(C)C(=O)CNC1=O` (cyclo(A[X2]G[NMeL]G[NMeV][NMeY](Me)[X3])), for which the growth inhibition in test [1] (setting [7]) is 99% (active); in test [1] (setting [8]), 99% (active); in test [1] (at 50.0 µM), 92% (active); in test [2] (setting [7]), 99% (active); in test [2] (setting [8]), 99% (active); in test [2] (at 50.0 µM), 94% (active). The growth inhibition is 99% (active) in test [3] (setting [7]); 99% (active) in test [3] (setting [8]); 93% (active) in test [3] (at 50.0 µM); 98% (active) in test [4] (setting [7]); 98% (active) in test [4] (setting [8]); 91% (active) in test [4] (at 50.0 µM). Moreover, the growth inhibition in test [5] (setting [7]) is 99% (active); in test [5] (setting [8]) it was 98% (active); in test [5] (at 50.0 µM), 92.7% (active); in test [6] (setting [7]), 96% (active); in test [6] (setting [8]), 97% (active); in test [6] (at 50.0 µM), 90.2% (active).

As for `COc1cc(C=Nc2cc(Br)c(OC)c(Br)c2)ccc1N(CCCl)CCCl`, the growth inhibition is 1% (inactive) in test [1] (setting [7]); 73% (active) in test [1] (setting [8]); 84.5% (active) in test [1] (at 50.0 µM); -12% (inactive) in test [2] (setting [7]); 79% (active) in test [2] (setting [8]); 31.4% (inactive) in test [2] (at 50.0 µM). For the same molecule, the growth inhibition in test [3] (setting [7]) was -1% (inactive); in test [3] (setting [8]) it was 45% (inactive); in test [3] (at 50.0 µM) it was 76.2% (active); in test [4] (setting [7]), 1% (inactive); in test [4] (setting [8]), 46% (inactive); in test [4] (at 50.0 µM) it was 55.7% (inactive). For the same molecule, the growth inhibition is -8% (inactive) in test [5] (setting [7]); -3% (inactive) in test [5] (setting [8]); -1.45% (inactive) in test [5] (at 50.0 µM); 54% (inactive) in test [6] (setting [7]); 95% (active) in test [6] (setting [8]); 83.2% (active) in test [6] (at 50.0 µM).
